Shown is part of a subset that was picked to be rich in hits.
STK33 inh: human STK33 kinase inhibition | Q9BYT3 | ADP-Glo luminescence, MBP substrate | inhibition, % at 12.5 µM | hit rate 0.44% among 27,000 | AID 2322; in the data active = inhibition above about 20%; inconclusive = no clear call, values can overlap the other calls
Target sequence (Q9BYT3 whole entry, looked up): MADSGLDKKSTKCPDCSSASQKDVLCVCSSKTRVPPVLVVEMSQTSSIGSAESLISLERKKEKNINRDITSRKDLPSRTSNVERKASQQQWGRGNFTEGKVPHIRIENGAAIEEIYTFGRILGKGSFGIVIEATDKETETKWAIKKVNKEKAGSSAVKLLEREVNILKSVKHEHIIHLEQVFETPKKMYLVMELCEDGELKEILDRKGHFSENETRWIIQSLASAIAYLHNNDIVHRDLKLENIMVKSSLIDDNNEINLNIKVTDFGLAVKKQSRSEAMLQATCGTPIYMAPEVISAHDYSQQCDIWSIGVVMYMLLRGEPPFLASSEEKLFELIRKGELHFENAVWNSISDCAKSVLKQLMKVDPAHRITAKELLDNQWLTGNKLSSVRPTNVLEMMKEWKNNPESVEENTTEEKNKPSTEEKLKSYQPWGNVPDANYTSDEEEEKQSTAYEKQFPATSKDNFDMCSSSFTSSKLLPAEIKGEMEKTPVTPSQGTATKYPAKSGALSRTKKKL
PD-1 reversal: reversal of PD-1 mediated T-cell inhibition; activation, % (concentration not given with the values); 29,000 tested, under 10 active; primary human CD4 T cells, PD-L1 beads, CellTiter-Glo 96 h; call rule not given here
NOMO-1 viab: STK33 inhibitor candidate reducing NOMO-1 cell viability; NOMO-1 AML viability, CellTiter-Glo luminescence, 72 h; inhibition, % (concentration not given with the values); hit rate 7.5% among 37,000; AID 2330; in the data active = inhibition above about 80%; inconclusive = no clear call, values can overlap the other calls
Hits are given with their value; – = inactive; ? = inconclusive; · = no result given.

SMILES	STK33 inh	PD-1 reversal	NOMO-1 viab
Cc1ccc(-c2nnc(SCc3ccccc3C#N)n2-c2ccccc2)cc1Cl	–	–	–
C[C@@H]1CN([C@@H](C)CO)C(=O)c2cccc(NC(=O)c3ccc(-c4nccs4)cc3)c2O[C@@H]1CN(C)Cc1ccc(Cl)c(Cl)c1	·	–	–
C[C@H]1CN([C@@H](C)CO)C(=O)Cc2cc(NS(=O)(=O)c3ccc(F)cc3)ccc2O[C@H]1CN(C)Cc1ccccc1	–	–	–
COc1ccc(OC)c(S(=O)(=O)Nc2ccc(O)c3ccccc23)c1	–	–	127
C[C@@H]1CCCCO[C@H](CN(C)CC2CCCCC2)[C@@H](C)CN([C@H](C)CO)C(=O)c2cc(NC(=O)Nc3cccc4ccccc34)ccc2O1	–	–	128
COc1ccc(NC(=O)CSc2nc3ccc([N+](=O)[O-])cc3[nH]2)cc1	–	·	–
Cc1ccc(C(=O)Oc2cc(C)cc(OC(=O)c3ccc(C)cc3)c2)cc1	·	–	–
C[C@H]1CN([C@@H](C)CO)C(=O)c2cccc(NC(=O)Nc3ccc(F)cc3)c2O[C@@H]1CN(C)Cc1ccc2c(c1)OCO2	·	–	–
C[C@H]1CN([C@@H](C)CO)C(=O)c2cccc(NS(=O)(=O)c3ccc(Cl)cc3)c2O[C@@H]1CN(C)Cc1ccc(-c2ccccc2)cc1	·	–	–
C[C@@H]1CN([C@@H](C)CO)C(=O)c2cc(NS(=O)(=O)c3ccc(F)cc3)ccc2O[C@@H]1CN(C)Cc1ccc(Oc2ccccc2)cc1	·	·	112
C[C@@H]1CCCCO[C@@H](CN(C)Cc2ccccc2)[C@@H](C)CN([C@H](C)CO)C(=O)c2cc(NC(=O)Nc3cccc4ccccc34)ccc2O1	–	–	–
C[C@H]1CN([C@@H](C)CO)C(=O)c2cccc(NC(=O)c3nc4ccccc4s3)c2O[C@@H]1CN(C)Cc1ccc2c(c1)OCO2	·	·	–
Cn1c(SCc2nc(-c3ccc(Cl)cc3)no2)nnc1-c1ccccc1	–	·	–
CCC(Sc1nnc2c3ccccc3n(C)c2n1)C(=O)Nc1cccc2ccccc12 (stereo not given)	–	–	–
CCOC(=O)c1cnc2ccc(OCC)cc2c1NC(C)CC (stereo not given)	–	–	117.1
COc1ccc(NC(=O)Nc2cccc3c2O[C@@H](CN(C)Cc2ccc4c(c2)OCO4)[C@H](C)CN([C@@H](C)CO)C3=O)cc1	·	–	114.7
Cc1ccc(-c2nnc(SCC(=O)Nc3ccc(Br)c(C)c3C)o2)cc1	–	·	–
C[C@@H]1CN([C@H](C)CO)C(=O)Cc2cc(NC(=O)Cc3cn(C)c4ccccc34)ccc2O[C@@H]1CN(C)Cc1ccccc1	–	–	107
COc1ccc(S(=O)(=O)Nc2cccc3c2O[C@H](CN(C)Cc2ccc(C(=O)Nc4ccccc4N)cc2)[C@@H](C)CN([C@H](C)CO)C3=O)cc1	·	–	–
COc1cccc(S(=O)(=O)NCC(=O)N2CCCCC2C)c1 (stereo not given)	–	–	–
C[C@@H]1CN([C@H](C)CO)C(=O)c2cccc(NC(=O)CCCCCC(=O)Nc3ccccc3N)c2O[C@@H]1CN(C)S(=O)(=O)c1ccc(F)cc1	·	–	–
C[N+]1(C/C=C2/COCO2)CCCCC1	·	–	–
C[C@H]1CN([C@@H](C)CO)C(=O)c2cc(NS(=O)(=O)c3ccc(F)cc3)ccc2O[C@@H]1CN(C)Cc1ccc(Oc2ccccc2)cc1	·	–	117
C[C@@H]1CN([C@H](C)CO)C(=O)Cc2cc(NC(=O)c3ccncc3)ccc2O[C@@H]1CN(C)Cc1ccc(C(=O)Nc2ccccc2N)cc1	·	–	–
Cc1[nH]c2ccccc2c1C(=O)CSc1nnc2ccccn12	–	·	–
SMILES	STK33 inh	PD-1 reversal	NOMO-1 viab
CC(O)c1ccc2ccccc2c1 (stereo not given)	·	–	–
NC(=O)CN1C(=O)C(O)(CC(=O)c2ccc(Cl)cc2Cl)c2ccccc21 (stereo not given)	–	·	–
C[C@H](CO)N1C[C@H](C)[C@H](CN(C)Cc2ccc(C(=O)Nc3ccccc3N)cc2)Oc2ccc(NC(=O)CCC(F)(F)F)cc2CC1=O	·	–	141
O=S(=O)(Cc1nc(-c2ccccc2Cl)cs1)c1cccs1	–	–	–
Cc1c(Br)ccc(NC(=O)CSc2nnc(-c3ccc(Cl)cc3)n2C)c1C	–	–	–
COc1ccc(C(=O)Nc2ccc(C(=O)NCc3ccco3)cc2)cc1	–	·	–
C[C@@H]1O[C@@H](O[C@H]2[C@H](O)[C@@H](O)[C@H](OC[C@H]3O[C@@H](OC(=O)[C@]45CCC(C)(C)CC4C4=CCC6[C@@]7(C)CC[C@H](O)C(C)(C)C7CC[C@@]6(C)[C@]4(C)CC5)[C@H](O)[C@@H](O)[C@@H]3O)O[C@@H]2CO)[C@H](O)[C@H](O)[C@H]1O (stereo not given in full)	–	–	121.6
Nc1cc(=O)nc(SCC(=O)NCc2ccccc2)n1-c1ccccc1	·	–	–
CCOC(=O)c1c(NC(=O)CSc2nc3ccccc3c(=O)[nH]2)sc2c1CCCC2	–	–	107.4
COc1ccc(N(CC(=O)Nc2cccc(Br)c2)S(C)(=O)=O)cc1	–	–	–
O=C(OC1C(c2c(O)cc(O)c(C(=O)c3ccc(O)cc3)c2O)OC(CO)C(O)C1O)c1cc(O)c(O)c(O)c1 (stereo not given)	–	–	–
CC1(C(=O)NCCCn2ccnc2)CC1(Cl)Cl (stereo not given)	–	–	–
O=C1O[C@H](c2ccccc2)[C@H](c2ccccc2)N2[C@H]1[C@@H](C(=O)NC[C@H](O)c1ccccc1)[C@]1(C(=O)Nc3ccc(C#CC4=CCCCC4)cc31)[C@H]2c1ccccc1OCCO	–	·	·
COc1cc([N+](=O)[O-])ccc1NC(=S)NC(=O)COc1ccc(C)cc1	–	·	–
c1ccc2[nH]c(-c3nc4ccccc4s3)nc2c1	·	–	127
C[C@H]1CN([C@@H](C)CO)C(=O)Cc2cc(NC(=O)CCC(F)(F)F)ccc2O[C@H]1CN(C)Cc1ccc(C(=O)Nc2ccccc2N)cc1	·	–	139
Cn1c(SCC(=O)c2ccc(F)cc2)nnc1-c1cccc([N+](=O)[O-])c1	–	·	–
Cc1[nH]c2ccccc2c1/C=C/c1nc2ccccc2c(=O)n1CCCO	–	–	–
O=C(O)c1ccc2nc(CCc3nc4ccc(C(=O)O)cc4[nH]3)[nH]c2c1	·	–	–
Cc1c(NC2CS(=O)(=O)CC2O)c(=O)n(-c2ccccc2)n1C (stereo not given)	–	–	–
Cc1ccc(S(=O)(=O)Nc2cccc3c2O[C@H](CN(C)Cc2ccc(Oc4ccccc4)cc2)[C@@H](C)CN([C@@H](C)CO)C3=O)cc1	·	–	–
COc1ccc(F)cc1S(=O)(=O)NCc1cccnc1	–	·	–
COc1cccc(NC(=O)CSc2nnc(-c3ccc(Cl)cc3)n2-c2cccc(C)c2)c1	–	–	123
C[C@H]1CN([C@@H](C)CO)C(=O)c2cccc(NS(=O)(=O)c3ccc(F)cc3)c2O[C@@H]1CN(C)Cc1ccc(Oc2ccccc2)cc1	·	–	–
COC(=O)CCC(=O)c1cc2cc(Br)ccc2o1	·	–	–
SMILES	STK33 inh	PD-1 reversal	NOMO-1 viab
Cc1ccc(NC(=O)c2ccc(NCc3cccnc3)c([N+](=O)[O-])c2)cc1Cl	–	·	–
CCCCCCCC/C=C\CCCCCCCc1cccc(O)c1C(=O)O	–	–	–
CC(C)(C)c1cc(C(F)(F)F)c(C#N)c(SCC(=O)Nc2sc3c(c2C#N)CCCC3)n1	–	·	97
OCc1nc(-c2cc(C(F)(F)F)cc(C(F)(F)F)c2)cs1	·	–	–
O=C(O)CC1CCC(CC(O)/C=C\C/C=C\CCCCCO)O1 (stereo not given)	–	–	117
C=CCN(C(C)=O)c1nc(C)c(Br)c(OC)n1	·	–	–
O=C(NC1CCN(C(=O)C2CCC2)CC1)C1CCCCC1	–	–	–

Screening data: PubChem, Broad Institute
